Screening data: PubChem BioAssay, National Center for Advancing Translational Sciences (NCATS)
Compounds with a hit are over-represented: about 5.8% of the library has one in this group of screens.
uPA surface inh: blocks generation of uPA at the cell surface; cell surface uPA generation assay, qHTS; Potency, µM (highest dose often 38.3 µM), hits mostly inhibitors; actives 0.31% (n = 330,000); AID 540303; active = well fitted inhibition curve with a large enough effect; inconclusive = small, poorly fitted or top-dose-only effect; inactive = no such curve, though single readings can be large or run the other way; tested in mouse RAW 264.7 cells; also: nearly all actives have a fitted effect of over 55% in size
VP16 counter: inhibits Gal4-VP16 luciferase reporter, ROR gamma counter-screen; Drosophila S2 Gal4-VP16 UAS-luciferase, luminescence, 20 h; Potency, µM (series often up to 53.6 µM), most hits filed as inhibitors; actives 3.5% (n = 310,000);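 also: Gal4-VP16 expression switched on by copper sulfate through the metallothionein promoter; nearly all actives have a fitted effect of over 50% in size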
TRPV1 ag: activates the human vanilloid receptor TRPV1; Q8NER1; TRPV1-expressing cells, Fluo-8 calcium influx, agonist mode; activation, % at 8.33 µM; actives 0.19% (n = 320,000); AID 540275; in the data active = activation above about 80%; inconclusive = between about 30% and that limit
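Cells expressing TRPV1 were dye-loaded with Fluo-8 and read kinetically: 10 s baseline, 3 min after compound (agonist portion), then 2 min after EC20 capsaicin (allosteric enhancer portion). Calcium-bound dye fluorescence at 480/520 nm.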
RORgamma inh: inhibitors of mouse ROR gamma transcriptional activity; P51450; actives 5.4% (n = 310,000); AID 2551; Potency, µM (titrated, usually from 53.6 µM), actives largely listed as inhibitors; Drosophila S2 Gal4-RORgamma UAS-luciferase reporter, 20 h; also: nearly all actives have a fitted effect of over 60% in size
Target sequence (P51450 whole entry, looked up, the tested form may be a part): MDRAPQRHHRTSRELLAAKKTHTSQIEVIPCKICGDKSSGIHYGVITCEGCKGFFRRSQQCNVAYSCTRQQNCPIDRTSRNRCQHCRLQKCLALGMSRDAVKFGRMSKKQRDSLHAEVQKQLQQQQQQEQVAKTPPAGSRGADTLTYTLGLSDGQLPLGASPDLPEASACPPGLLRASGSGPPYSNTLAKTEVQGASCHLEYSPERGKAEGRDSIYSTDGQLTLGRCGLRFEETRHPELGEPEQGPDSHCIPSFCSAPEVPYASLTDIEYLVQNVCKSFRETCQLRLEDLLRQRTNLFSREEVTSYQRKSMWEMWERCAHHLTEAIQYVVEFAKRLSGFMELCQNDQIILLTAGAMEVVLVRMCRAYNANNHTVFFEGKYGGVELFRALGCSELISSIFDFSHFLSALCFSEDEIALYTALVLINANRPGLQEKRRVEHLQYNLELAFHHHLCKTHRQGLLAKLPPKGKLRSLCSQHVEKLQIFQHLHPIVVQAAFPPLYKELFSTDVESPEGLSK
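Stable Schneider cell line, Gal4 DNA-binding domain fused to ROR gamma, UAS-luciferase. Cmpd 1 hr RT → CuSO4 700 uM final → 20 hr RT → luciferase reagent 10 min → luminescence.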
TRPV1 potentiator: enhances activation of the human vanilloid receptor TRPV1; actives 0.02% (n = 320,000); TRPV1-expressing cells, Fluo-8 calcium influx, capsaicin EC20 potentiation; potentiation, % at 8.33 µM; AID 540277; in the data active = potentiation above about 80%; inconclusive = between about 30% and that limit
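Fluo-8 calcium influx in TRPV1-expressing cells, kinetic read (ex 480/em 520 nm). Compound added and read 3 min for agonist activity, followed by capsaicin at EC20 final and 2 min further read for enhancement.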
Large screens that a line does not name were inactive. Unless noted, calls follow the shape of the dose curve; as a rule, active = well fitted curve in the direction sought with a large enough effect; inconclusive = small, poorly fitted or top-dose-only effect, or another doubt; inactive = no such curve, though single readings can be large; an effect the other way counts as inactive or inconclusive.

O=C(NCc1ccco1)c1ccccc1NS(=O)(=O)c1ccc(Cl)s1	none
C=CCN(CC=C)C(=S)NC(=O)c1ccc(-c2ccccc2)cc1	VP16 counter 1µM, RORgamma inh 0.501µM
CCCNC(=O)c1ccc(-c2nc3ccccc3s2)s1	VP16 counter inconclusive, RORgamma inh 11µM
COc1ccc(-n2ccnc2CN2CCCC(CO)(Cc3cccc(OC)c3)C2)cc1 (stereo unspecified)	RORgamma inh 11µM
O=C(CCCN1C(=O)/C(=C/c2ccco2)SC1=S)Nc1ccccc1C(=O)O	none
Cc1cccc(C(O)(C(=O)NNc2ccc3ccccc3n2)c2cccc(C)c2)c1	VP16 counter 13µM, RORgamma inh 10µM
CCNC(=O)CSc1nnc(-c2cc(-c3ccc(Cl)cc3)nc3ccccc23)o1	VP16 counter inconclusive, RORgamma inh 0.199µM
CCn1c(CSc2nc3ccccc3s2)nc2ccccc21	VP16 counter inconclusive, RORgamma inh 10µM
Nc1nc(=S)[nH]c2c1C1(CCCCC1)Cc1ccccc1-2	VP16 counter 4µM, RORgamma inh 2.2µM
C/C(CC(=O)Nc1cc(C)ccn1)=N\NC(=O)c1ccc(C(C)(C)C)cc1	RORgamma inh 11µM
CCOCc1c(C(=O)Nc2ccc(OC)nc2)oc2ccccc12	TRPV1 ag 90.4
Cc1ccc(-n2ncc3c(NNC(=O)c4ccco4)ncnc32)cc1C	VP16 counter 7.08µM, RORgamma inh 3.55µM
COc1ccc2cc(-c3ccsc3)ncc2c1	uPA surface inh 8.9µM (no result: VP16 counter, RORgamma inh)
COc1ccc(NC(C)=O)cc1S(=O)(=O)Nc1ccc(S(=O)(=O)N2CCCCC2)cc1	none (no result: VP16 counter, TRPV1 ag, RORgamma inh, TRPV1 potentiator)
O=C(/C=C/c1cccc(F)c1)OCC(=O)N1CCc2ccccc21	none (no result: VP16 counter, TRPV1 ag, RORgamma inh, TRPV1 potentiator)
CCc1c2c(nc3ccc(OC)cc13)COC2	none (no result: uPA surface inh, TRPV1 ag, TRPV1 potentiator)
O=C(NC(=S)Nc1ccccc1Br)C1CCCC1	VP16 counter 7.1µM, RORgamma inh 3.2µM
COc1ccc2c(c1)CCC1=C2NC(=S)NC1c1ccc(N(C)C)cc1 (stereo unspecified)	VP16 counter 3.5µM, RORgamma inh 2.8µM
Cc1cc(C)n(-c2nc3ccccc3c(=O)n2OCC(N)=O)n1	VP16 counter 20µM, RORgamma inh 6.31µM
COc1cc(/C=N/NC(N)=S)ccc1OCC(=O)N1CCOCC1	none
COc1cc(C2NC(=S)NC(c3ccccc3)=C2C(C)=O)cc(Br)c1OCC(N)=O (stereo unspecified)	none
O=C(NC(=S)NC1CCCCC1)c1ccccc1[N+](=O)[O-]	VP16 counter 5.6µM, TRPV1 ag inconclusive, RORgamma inh 5µM
CC1=C(C)C(=O)C(N2CCOCC2)=CC1=O	uPA surface inh inconclusive, VP16 counter inconclusive, RORgamma inh 22µM
S=C(NCCc1ccc(Cl)cc1)Nc1ccc(Cl)cc1Cl	VP16 counter 4.47µM, RORgamma inh 5.62µM
CC(C)N(C(=S)Nc1cc(S(=O)(=O)N2CCOCC2)ccc1Cl)c1ccccc1	none
CCCCNC(=O)NS(=O)(=O)c1ccc(N)cc1	none (no result: uPA surface inh, TRPV1 ag, TRPV1 potentiator)
CN(C)CCNC(=O)/C(=N\O)c1ccccn1	none
COc1ccccc1C(=O)CC(=O)c1ccccc1	RORgamma inh 10µM
O=c1oc2ccccc2nc1/C=C(\O)c1ccccc1	uPA surface inh 2.2µM
O=C(NC(=S)Nc1ccc(NC(=O)c2ccco2)cc1)c1ccccc1	none
C(=N\Nc1nc2ccccc2[nH]1)/c1cccc2cccnc12	uPA surface inh inconclusive, VP16 counter 2.2µM, RORgamma inh 0.35µM
COC(=O)C1=C(C)NC(=O)CC1c1ccc(C(=O)OC)cc1 (stereo unspecified)	none
CCC1CCCCN1C(=O)c1cc(COc2ccc3ncccc3c2)on1 (stereo unspecified)	VP16 counter 2.8µM, RORgamma inh inconclusive
CCn1c(SCc2nc3ccccc3c(=O)[nH]2)nnc1C(C)NC(=O)c1ccccc1F (stereo unspecified)	none
COc1ccc(Nc2ncnc3sccc23)cc1OC	none
S=C(c1cccs1)N1CCCC1	none (no result: VP16 counter)
CCOc1ccc(OCCOC(=O)CN2C(=O)NC3(CCCC3)C2=O)cc1	none (no result: VP16 counter, RORgamma inh)
O=C(NC(=S)Nc1ccccc1Br)C1CCCCC1	none (no result: VP16 counter, TRPV1 ag, RORgamma inh, TRPV1 potentiator)
O=C(N/N=C/c1ccc(Br)s1)Nc1ccccc1	VP16 counter inconclusive
O=C(Nc1cccc([N+](=O)[O-])c1)c1ccc(-c2ccccc2)cc1	VP16 counter inconclusive, TRPV1 ag 86.9
Cc1cccc2cc(C#N)c(NCCNC(=S)NCCCN3CCOCC3)nc12	RORgamma inh 3.98µM
COc1cc(/C=N/NC(N)=S)ccc1OCc1ccc(C)cc1	VP16 counter 8.9µM, RORgamma inh 7.1µM
CC(=O)c1c(C)[nH]c(C(=O)OCC(=O)Nc2ccc(C)cc2[N+](=O)[O-])c1C	uPA surface inh inconclusive, VP16 counter inconclusive
Nc1c(-c2ccccc2)cnn1-c1ccc(C(=O)O)cc1	VP16 counter inconclusive, RORgamma inh 10µM (no result: uPA surface inh)
Cc1ccc(S(=O)(=O)Nc2c(O)ccc3ccccc23)cc1	none (no result: VP16 counter, TRPV1 ag, RORgamma inh, TRPV1 potentiator)
OCCC1CN(Cc2cccn2-c2ccccn2)CCN1C1CCCCC1 (stereo unspecified)	none
O=C(N/N=C/c1ccccc1F)C(=O)N1CCCCCC1	none
NS(=O)(=O)C#Cc1ccccc1	VP16 counter inconclusive, RORgamma inh 5.6µM (no result: uPA surface inh, TRPV1 ag, TRPV1 potentiator)
O=C(N/N=C/c1c[nH]c2ccccc12)c1cccc([N+](=O)[O-])c1	VP16 counter inconclusive, RORgamma inh 13µM
COc1ccc(CNc2cc(-c3cccc(C#N)c3)ncn2)c(OC)c1	RORgamma inh inconclusive (no result: uPA surface inh, TRPV1 ag, TRPV1 potentiator)
CC1=CN2C(=N)/C(=C/c3ccco3)C(=O)N=C2S1	VP16 counter 16µM, RORgamma inh inconclusive
CC(C)(C)C1CCC(C(=O)Nc2nccs2)CC1 (stereo unspecified)	VP16 counter 8.9µM, RORgamma inh 4.5µM
Cc1cccc(NC(c2ccc(O)cc2)c2ccc3ccc(C)nc3c2O)n1 (stereo unspecified)	RORgamma inh 10µM
CCOC(=O)c1ccc(NC(=O)c2nc[nH]c2C(=O)N[C@@H](CC(C)C)C(=O)OC(C)(C)C)cc1	VP16 counter 6.3µM, RORgamma inh 2.5µM
O=C(N/N=C/c1ccc(Br)s1)c1ccncc1	VP16 counter 1µM, RORgamma inh 0.79µM
